# According to PubChem BioAssay (NCI):
# The panel holds about 83,000 compounds, 20% with a hit somewhere; the sample as a whole holds those more often.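 Treatment: one concentration, 48 hours, 96-well format. Scoring: percent growth, with anything below 10 considered active.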 Values without a mark were called inactive. Activity calls are given as the source filed them.
# How the values were obtained:
# Assay in all cases: NCI-60 one-dose screen, 48 h (100 = growth as untreated, 0 = no growth, -100 = all killed)
# Conditions in all cases: 10 µM unless noted
# [1] = test system: SR leukemia
# [2] = test system: RPMI-8226 leukemia
# [3] = test system: OVCAR-8 ovarian
# [4] = test system: OVCAR-5 ovarian
# [5] = test system: OVCAR-4 ovarian
# [6] = test system: SK-OV-3 ovarian
# [7] = test system: IGROV1 ovarian
# [8] = test system: OVCAR-3 ovarian
# [9] = test system: HS 578T breast
# [10] = test system: NCI/ADR-RES ovarian
# [11] = test system: T-47D breast
# [12] = test system: BT-549 breast
# [13] = test system: MDA-MB-435 melanoma
# [14] = test system: SW-620 colon
# [15] = test system: MCF7 breast
# [16] = test system: HCT-116 colon
# [17] = test system: HCC-2998 colon
# [18] = test system: KM12 colon
SMILES,growth [1],growth [2],growth [3],growth [4],growth [5],growth [6],growth [7],growth [8],growth [9],growth [10],growth [11],growth [12],growth [13],growth [14],growth [15],growth [16],growth [17],growth [18]
O=C([C@H]1C[C@H]1c1ccc(S(F)(F)(F)(F)F)cc1)N1CCN(c2cc(Cl)ccc2C(F)(F)F)CC1,88.1%,75.8%,92.2%,95.3%,90.7%,79.1%,73.3%,100%,91.4%,95.5%,74.9%,106%,102%,95.9%,89.6%,60.2%,96.9%,82.5%
CCN1C(=O)N(c2ccccc2)C2NC(=S)N(/N=C/C=C/c3ccccc3)C21 (centres undefined),7.28% (active),-20.1% (active),5.29% (active),59.7%,34.3%,24%,20.8%,8.14% (active),16.1%,2.91% (active),38.2%,-8.95% (active),-35.1% (active),26.5%,3.24% (active),2.69% (active),17.6%,21%
COc1cc(/C=C/C(=O)c2ccc(NC(=O)CSc3nnc(-c4cc(-c5ccccc5)nc5ccccc45)n3-c3ccccc3)cc2)cc(OC)c1OC,58%,72.3%,86.9%,93.6%,103%,101%,110%,98.5%,90.4%,86.7%,73%,90.7%,92.2%,90.5%,74.3%,79%,88.3%,63.5%
N#C/C(=N\Nc1ccc(Cl)cc1)C(=O)Nc1cc(-c2ccccc2)nn1-c1ccccc1,89.4%,1.81% (active),25.6%,81.6%,36.8%,26.4%,19.9%,15.4%,47%,29.7%,14.7%,11.4%,28.6%,21.4%,16.9%,8.26% (active),39.4%,32.4%
Nc1nc(CSc2n[nH]c(N)n2)nc(Nc2ccccc2)n1,120%,102%,104%,98.8%,93.4%,104%,108%,105%,81.5%,105%,94.5%,95.7%,94.7%,99%,93.3%,105%,110%,98.4%
COc1ccc(Cl)cc1Nc1nc(C(F)(F)F)ccc1C(=O)N/N=C/c1ccc(N(C)C)cc1,7.32% (active),108%,99.8%,79.5%,87.1%,11.8%,96.4%,147%,101%,90%,82.7%,115%,121%,109%,218%,80.3%,68.3%,103%
CCCCn1c(C(=O)c2c[nH]c3ccccc23)n[nH]c1=S,91.7%,78.7%,93.1%,133%,92.4%,88.4%,87.7%,106%,91%,107%,77.5%,114%,98.7%,101%,73.2%,92.4%,101%,92.2%
CCCCC1COc2cccc3c2N1C=C/C3=C\C(=O)N(C)c1cccc(Cl)c1 (centres undefined),94.9%,92.3%,97.1%,102%,72.8%,95.3%,103%,96.4%,99.8%,97.7%,88.7%,107%,101%,102%,104%,91.2%,111%,105%
